Common to all, as to assay: DAPPL (digital affinity profiling via proximity ligation, sequencing); 10 mM Tris-HCl pH 7.5, 50 mM NaCl, 1 mM DTT, 4% glycerol, room temperature, 30 min; GST-TFs on glutathione beads, 16-mer random dsDNA library, 0.1% formaldehyde crosslink after washing; high values mean tight binding
Assay [1] concerns the target T1, FEV (Homo sapiens, UniProt Q99581 1-238).
T1 sequence: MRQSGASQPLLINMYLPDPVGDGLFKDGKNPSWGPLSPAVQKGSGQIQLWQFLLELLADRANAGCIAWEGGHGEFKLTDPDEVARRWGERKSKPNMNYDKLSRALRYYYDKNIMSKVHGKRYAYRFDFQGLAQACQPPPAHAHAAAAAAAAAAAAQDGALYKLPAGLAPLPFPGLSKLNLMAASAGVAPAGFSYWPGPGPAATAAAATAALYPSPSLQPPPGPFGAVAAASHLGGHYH
As to conditions: protein: recombinant; tags: N-terminal GST; dsDNA, one strand shown. The essentials:
(§1)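 Binding signal is given per hexamer as its read frequency for a factor divided by its frequency in the tag-only sample. GST-fused human transcription factors were expressed in yeast, captured on glutathione beads, barcoded with DNA and pooled with that sample, then incubated with 200 nmole of a 16-mer random double-stranded DNA library in Tris/NaCl/DTT/glycerol buffer for 30 min at room temperature. The pools were then washed, crosslinked, proximity-ligated, amplified by PCR and sequenced on an Illumina NextSeq500.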

In assay [2] the target is ETV5 (Homo sapiens, UniProt P41161 1-510). The following applies: protein: recombinant; tags: N-terminal GST; dsDNA, one strand shown. The gist of the method: as §1
Sequence of ETV5 (P41161 whole entry): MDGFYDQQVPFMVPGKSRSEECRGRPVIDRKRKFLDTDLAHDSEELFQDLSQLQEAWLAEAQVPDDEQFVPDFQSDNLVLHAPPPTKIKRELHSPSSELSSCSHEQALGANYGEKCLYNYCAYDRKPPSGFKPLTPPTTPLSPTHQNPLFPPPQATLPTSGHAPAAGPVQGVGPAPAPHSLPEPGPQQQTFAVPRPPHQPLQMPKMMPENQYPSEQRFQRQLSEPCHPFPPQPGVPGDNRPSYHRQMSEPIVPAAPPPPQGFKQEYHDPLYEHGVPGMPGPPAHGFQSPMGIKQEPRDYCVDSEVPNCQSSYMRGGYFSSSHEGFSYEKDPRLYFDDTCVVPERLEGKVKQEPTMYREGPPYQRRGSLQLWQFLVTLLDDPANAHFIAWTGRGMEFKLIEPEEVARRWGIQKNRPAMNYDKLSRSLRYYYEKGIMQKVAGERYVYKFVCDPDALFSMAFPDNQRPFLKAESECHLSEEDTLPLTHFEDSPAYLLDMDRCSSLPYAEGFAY
The target of assay [3] is HSF1 (Homo sapiens, UniProt Q00613 1-529). As to conditions: protein: recombinant; tags: N-terminal GST; chain copies: 3; dsDNA, one strand shown. The gist of the method: as §1
Sequence of HSF1 (Q00613 whole entry): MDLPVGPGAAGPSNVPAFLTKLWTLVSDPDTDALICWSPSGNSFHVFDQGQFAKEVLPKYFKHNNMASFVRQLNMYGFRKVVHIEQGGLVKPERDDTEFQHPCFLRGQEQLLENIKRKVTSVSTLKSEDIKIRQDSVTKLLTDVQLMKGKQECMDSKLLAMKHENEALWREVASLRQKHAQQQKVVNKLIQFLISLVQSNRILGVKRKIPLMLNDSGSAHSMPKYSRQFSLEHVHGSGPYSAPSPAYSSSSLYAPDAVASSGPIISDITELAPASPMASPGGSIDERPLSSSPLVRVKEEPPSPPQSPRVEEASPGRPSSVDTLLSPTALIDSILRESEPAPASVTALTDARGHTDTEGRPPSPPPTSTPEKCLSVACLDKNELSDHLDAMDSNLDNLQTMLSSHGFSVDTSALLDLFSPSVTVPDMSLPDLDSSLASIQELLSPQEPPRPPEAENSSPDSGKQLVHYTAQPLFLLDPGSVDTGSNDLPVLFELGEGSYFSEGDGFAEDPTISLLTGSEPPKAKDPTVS
Assay [4] has as its target T2, SPIC (Homo sapiens, UniProt Q8N5J4 1-248).
T2 sequence: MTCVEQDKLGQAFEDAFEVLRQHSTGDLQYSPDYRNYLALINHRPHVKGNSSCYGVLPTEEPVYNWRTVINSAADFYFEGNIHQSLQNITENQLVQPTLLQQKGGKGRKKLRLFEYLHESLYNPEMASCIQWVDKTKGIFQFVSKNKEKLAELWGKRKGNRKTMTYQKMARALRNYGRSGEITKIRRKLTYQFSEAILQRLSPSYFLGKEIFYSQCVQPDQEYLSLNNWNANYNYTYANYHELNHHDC
The following applies: protein: recombinant; tags: N-terminal GST; dsDNA, one strand shown. The gist of the method:
as §1

The target of assay [5] is ELF4 (Homo sapiens, UniProt Q99607 1-663). As to conditions: protein: recombinant; tags: N-terminal GST; dsDNA, one strand shown. The essentials:
as §1

Assay [6] concerns the target T3, ELK4 (Homo sapiens, UniProt P28324-2 1-405).
T3 sequence: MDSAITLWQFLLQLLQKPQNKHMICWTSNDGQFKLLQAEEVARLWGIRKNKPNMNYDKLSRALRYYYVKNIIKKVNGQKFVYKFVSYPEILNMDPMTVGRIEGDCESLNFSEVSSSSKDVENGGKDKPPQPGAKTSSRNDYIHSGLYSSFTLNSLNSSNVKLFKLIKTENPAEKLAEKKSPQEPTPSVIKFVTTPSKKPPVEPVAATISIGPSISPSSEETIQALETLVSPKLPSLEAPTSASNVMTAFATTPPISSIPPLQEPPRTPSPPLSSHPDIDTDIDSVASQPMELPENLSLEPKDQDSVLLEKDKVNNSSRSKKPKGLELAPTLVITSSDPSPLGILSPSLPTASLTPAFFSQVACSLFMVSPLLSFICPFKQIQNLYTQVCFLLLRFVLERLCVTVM
As to conditions: protein: recombinant; tags: N-terminal GST; dsDNA, one strand shown. The gist of the method:
as §1

Assay [7] deals with T4, ETV2 (Homo sapiens, UniProt O00321 1-342).
T4 sequence: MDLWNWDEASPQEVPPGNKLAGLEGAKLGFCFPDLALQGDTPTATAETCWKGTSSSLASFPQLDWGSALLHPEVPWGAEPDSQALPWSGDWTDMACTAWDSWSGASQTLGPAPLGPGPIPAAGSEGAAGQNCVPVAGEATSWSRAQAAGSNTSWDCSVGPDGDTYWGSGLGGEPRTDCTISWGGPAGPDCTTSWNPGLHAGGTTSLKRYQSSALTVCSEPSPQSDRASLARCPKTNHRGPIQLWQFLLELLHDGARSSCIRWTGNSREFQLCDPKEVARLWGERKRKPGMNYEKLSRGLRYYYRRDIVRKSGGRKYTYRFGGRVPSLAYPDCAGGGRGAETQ
The following applies: protein: recombinant; tags: N-terminal GST; dsDNA, one strand shown. The essentials:
as §1

Assay [8] addresses T5, ELF3 (Homo sapiens, UniProt P78545 1-371).
T5 sequence: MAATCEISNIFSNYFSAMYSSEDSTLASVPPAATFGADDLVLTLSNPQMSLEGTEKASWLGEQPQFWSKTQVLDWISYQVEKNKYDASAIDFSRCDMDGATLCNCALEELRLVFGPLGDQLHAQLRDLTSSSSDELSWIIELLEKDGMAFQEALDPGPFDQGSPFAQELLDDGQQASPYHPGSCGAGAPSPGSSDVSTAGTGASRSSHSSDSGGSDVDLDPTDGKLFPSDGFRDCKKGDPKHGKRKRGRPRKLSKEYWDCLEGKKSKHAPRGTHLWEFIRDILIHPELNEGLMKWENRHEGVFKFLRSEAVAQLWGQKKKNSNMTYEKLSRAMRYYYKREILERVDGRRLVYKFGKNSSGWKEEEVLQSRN
As to conditions: protein: recombinant; tags: N-terminal GST; dsDNA, one strand shown. The essentials: as §1

The target in assay [9] is CRX (Homo sapiens, UniProt O43186 1-299). As to conditions: protein: recombinant; tags: N-terminal GST; dsDNA, one strand shown. The essentials:
as §1

For assay [10], the target named is ETV1 (Homo sapiens, UniProt P50549 1-477). The following applies: protein: recombinant; tags: N-terminal GST; dsDNA, one strand shown. The essentials: as §1
Sequence of ETV1 (P50549 whole entry): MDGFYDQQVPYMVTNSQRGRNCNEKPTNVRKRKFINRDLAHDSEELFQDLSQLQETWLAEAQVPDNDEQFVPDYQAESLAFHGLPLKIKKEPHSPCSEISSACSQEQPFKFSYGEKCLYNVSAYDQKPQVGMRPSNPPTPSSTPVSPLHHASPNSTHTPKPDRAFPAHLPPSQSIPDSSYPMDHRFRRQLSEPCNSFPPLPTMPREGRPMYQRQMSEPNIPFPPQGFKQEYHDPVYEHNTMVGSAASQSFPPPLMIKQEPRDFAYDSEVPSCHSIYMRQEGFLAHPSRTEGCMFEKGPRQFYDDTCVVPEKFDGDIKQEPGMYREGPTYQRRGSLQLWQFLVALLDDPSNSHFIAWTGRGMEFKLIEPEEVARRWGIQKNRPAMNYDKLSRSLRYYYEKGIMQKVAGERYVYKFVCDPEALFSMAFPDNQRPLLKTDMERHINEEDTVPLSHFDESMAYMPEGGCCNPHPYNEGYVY
Assay [11] addresses T6, ERF (Homo sapiens, UniProt P50548 1-548).
T6 sequence: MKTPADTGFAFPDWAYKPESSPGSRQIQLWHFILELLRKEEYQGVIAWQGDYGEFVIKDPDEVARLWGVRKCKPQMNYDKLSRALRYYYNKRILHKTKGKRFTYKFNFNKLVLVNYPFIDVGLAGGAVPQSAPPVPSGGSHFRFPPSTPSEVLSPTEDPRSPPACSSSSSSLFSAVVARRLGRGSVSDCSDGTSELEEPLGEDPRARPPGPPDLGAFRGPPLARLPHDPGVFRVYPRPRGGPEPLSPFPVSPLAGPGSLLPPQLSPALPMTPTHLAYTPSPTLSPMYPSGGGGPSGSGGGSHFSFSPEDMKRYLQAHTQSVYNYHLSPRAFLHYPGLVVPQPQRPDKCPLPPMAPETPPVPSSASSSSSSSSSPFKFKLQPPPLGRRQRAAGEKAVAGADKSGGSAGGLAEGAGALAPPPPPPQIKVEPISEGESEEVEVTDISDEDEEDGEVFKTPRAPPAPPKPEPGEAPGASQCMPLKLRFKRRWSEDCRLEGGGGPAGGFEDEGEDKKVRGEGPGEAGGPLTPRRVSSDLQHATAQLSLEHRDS
As to conditions: protein: recombinant; tags: N-terminal GST; dsDNA, one strand shown. The gist of the method: as §1

The target of assay [12] is T7, ETV3L (Homo sapiens, UniProt Q6ZN32 1-361).
T7 sequence: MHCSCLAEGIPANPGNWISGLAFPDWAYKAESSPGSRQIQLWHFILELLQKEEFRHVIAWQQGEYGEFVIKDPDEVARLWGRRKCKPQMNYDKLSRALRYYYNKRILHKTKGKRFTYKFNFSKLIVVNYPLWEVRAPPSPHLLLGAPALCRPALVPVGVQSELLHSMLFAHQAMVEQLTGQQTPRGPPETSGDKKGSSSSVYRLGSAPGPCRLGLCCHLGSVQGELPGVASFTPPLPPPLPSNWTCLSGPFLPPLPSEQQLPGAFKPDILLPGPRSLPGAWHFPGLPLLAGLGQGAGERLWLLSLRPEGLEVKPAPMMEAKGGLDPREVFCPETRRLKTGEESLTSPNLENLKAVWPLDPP
As to conditions: protein: recombinant; tags: N-terminal GST; dsDNA, one strand shown. The essentials: as §1

Assay [13] addresses T8, ETS2 (Homo sapiens, UniProt P15036 1-469).
T8 sequence: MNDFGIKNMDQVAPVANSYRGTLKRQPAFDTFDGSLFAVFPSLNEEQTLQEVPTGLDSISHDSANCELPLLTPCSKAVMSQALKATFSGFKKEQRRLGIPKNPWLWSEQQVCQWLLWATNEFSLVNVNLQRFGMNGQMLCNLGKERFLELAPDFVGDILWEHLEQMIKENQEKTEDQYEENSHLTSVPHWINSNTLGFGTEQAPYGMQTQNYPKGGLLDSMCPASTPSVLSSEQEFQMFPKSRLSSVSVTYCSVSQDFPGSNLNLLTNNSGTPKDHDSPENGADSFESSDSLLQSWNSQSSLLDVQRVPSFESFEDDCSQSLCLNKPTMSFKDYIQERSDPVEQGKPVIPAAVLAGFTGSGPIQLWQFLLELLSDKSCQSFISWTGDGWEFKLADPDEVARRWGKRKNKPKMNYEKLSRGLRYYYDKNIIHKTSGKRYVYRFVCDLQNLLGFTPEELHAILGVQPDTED
As to conditions: protein: recombinant; tags: N-terminal GST; dsDNA, one strand shown. The essentials:
as §1

Assay [14] concerns the target T9, SPDEF (Homo sapiens, UniProt O95238 1-335).
T9 sequence: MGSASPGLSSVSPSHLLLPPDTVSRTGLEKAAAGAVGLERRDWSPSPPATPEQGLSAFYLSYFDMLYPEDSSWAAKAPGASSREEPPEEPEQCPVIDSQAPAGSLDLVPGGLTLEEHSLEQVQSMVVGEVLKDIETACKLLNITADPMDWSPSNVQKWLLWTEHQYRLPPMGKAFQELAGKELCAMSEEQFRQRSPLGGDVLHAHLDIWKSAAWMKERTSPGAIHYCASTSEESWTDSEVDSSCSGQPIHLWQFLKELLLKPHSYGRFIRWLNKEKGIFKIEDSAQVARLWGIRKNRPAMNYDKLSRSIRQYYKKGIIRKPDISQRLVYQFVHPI
As to conditions: protein: recombinant; tags: N-terminal GST; dsDNA, one strand shown. The gist of the method: as §1

Assay [15] has as its target T10, ETV7 (Homo sapiens, UniProt Q9Y603 1-341).
T10 sequence: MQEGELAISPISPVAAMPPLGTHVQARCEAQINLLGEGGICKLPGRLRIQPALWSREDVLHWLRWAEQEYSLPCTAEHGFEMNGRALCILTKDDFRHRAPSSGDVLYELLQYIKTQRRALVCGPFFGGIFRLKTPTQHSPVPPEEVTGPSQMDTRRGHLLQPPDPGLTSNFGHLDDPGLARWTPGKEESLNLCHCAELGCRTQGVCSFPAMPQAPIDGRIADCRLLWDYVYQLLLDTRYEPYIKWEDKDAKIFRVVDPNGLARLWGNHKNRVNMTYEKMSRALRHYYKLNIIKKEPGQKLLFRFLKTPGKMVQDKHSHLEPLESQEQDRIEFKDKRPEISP
The following applies: protein: recombinant; tags: N-terminal GST; dsDNA, one strand shown. The essentials:
as §1

In assay [16] the target is T11, ELF5 (Homo sapiens, UniProt Q9UKW6-2 1-255).
T11 sequence: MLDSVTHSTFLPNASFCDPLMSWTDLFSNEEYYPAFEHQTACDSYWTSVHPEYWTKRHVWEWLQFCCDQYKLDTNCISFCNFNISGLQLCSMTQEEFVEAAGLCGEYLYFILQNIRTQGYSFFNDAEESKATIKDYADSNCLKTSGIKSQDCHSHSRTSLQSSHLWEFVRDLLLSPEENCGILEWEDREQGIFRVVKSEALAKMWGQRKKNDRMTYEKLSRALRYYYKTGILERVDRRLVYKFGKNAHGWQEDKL
The following applies: protein: recombinant; tags: N-terminal GST; dsDNA, one strand shown. The gist of the method:
as §1

Assay [17] concerns the target T12, ETV3 (Homo sapiens, UniProt P41162-2 1-143).
T12 sequence: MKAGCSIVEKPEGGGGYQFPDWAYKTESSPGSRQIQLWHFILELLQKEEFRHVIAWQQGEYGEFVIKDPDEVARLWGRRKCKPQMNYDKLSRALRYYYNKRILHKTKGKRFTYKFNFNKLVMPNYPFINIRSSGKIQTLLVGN
As to conditions: protein: recombinant; tags: N-terminal GST; dsDNA, one strand shown. The gist of the method:
as §1

Assay [18] addresses ETV6 (Homo sapiens, UniProt P41212 1-452). As to conditions: protein: recombinant; tags: N-terminal GST; dsDNA, one strand shown. The gist of the method:
as §1

Sequence of ELF4 (Q99607 whole entry): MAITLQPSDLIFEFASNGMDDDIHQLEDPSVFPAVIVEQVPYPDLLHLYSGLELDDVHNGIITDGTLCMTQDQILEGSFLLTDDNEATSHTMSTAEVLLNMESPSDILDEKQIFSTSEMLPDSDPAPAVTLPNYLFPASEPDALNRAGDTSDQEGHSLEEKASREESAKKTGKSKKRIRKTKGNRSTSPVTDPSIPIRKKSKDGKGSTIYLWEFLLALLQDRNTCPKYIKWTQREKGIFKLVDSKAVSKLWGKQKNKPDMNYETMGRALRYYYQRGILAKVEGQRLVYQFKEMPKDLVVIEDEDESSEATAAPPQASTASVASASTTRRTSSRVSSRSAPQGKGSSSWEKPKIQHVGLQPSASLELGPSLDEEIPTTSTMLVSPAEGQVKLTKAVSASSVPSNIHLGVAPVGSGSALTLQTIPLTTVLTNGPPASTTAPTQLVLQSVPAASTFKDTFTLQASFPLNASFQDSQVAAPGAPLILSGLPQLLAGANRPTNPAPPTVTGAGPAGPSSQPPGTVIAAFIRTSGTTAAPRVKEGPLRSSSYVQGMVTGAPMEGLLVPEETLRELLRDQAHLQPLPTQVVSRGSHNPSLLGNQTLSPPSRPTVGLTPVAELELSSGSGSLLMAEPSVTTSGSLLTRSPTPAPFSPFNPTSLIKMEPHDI
Sequence of ETV6 (P41212 whole entry): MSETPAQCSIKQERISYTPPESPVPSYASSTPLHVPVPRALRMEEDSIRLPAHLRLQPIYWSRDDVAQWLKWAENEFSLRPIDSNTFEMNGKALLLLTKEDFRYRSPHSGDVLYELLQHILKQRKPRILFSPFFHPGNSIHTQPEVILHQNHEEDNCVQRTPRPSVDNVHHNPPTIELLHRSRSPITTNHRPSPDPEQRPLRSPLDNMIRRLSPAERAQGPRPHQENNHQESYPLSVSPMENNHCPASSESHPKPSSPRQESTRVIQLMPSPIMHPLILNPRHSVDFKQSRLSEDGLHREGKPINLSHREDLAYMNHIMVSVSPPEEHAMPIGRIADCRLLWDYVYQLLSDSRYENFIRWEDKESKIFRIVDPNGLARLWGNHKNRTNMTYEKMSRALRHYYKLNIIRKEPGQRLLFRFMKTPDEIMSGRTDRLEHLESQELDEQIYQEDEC
Sequence of CRX (O43186 whole entry): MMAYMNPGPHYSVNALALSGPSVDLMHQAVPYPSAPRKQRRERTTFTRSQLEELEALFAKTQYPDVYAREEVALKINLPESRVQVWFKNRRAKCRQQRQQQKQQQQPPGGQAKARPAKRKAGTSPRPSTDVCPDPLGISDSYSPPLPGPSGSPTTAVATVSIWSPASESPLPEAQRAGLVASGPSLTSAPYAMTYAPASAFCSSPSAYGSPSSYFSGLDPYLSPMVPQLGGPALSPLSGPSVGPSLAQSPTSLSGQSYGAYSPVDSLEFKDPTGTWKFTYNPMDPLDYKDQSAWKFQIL

Consider CCGTTC, for which the binding signal in assay [1] is 1.48 fold enrichment (6-mer frequency, TF over GST control); in [2], 1.43 fold enrichment (6-mer frequency, TF over GST control); in [3] it was 1.18 fold enrichment (6-mer frequency, TF over GST control); in assay [4] it was 1.32 fold enrichment (6-mer frequency, TF over GST control); in [5] it was 1.37 fold enrichment (6-mer frequency, TF over GST control); in assay [6], 1.23 fold enrichment (6-mer frequency, TF over GST control). Moreover, the binding signal in [7] was 1.4 fold enrichment (6-mer frequency, TF over GST control); in assay [8], 1.36 fold enrichment (6-mer frequency, TF over GST control); in [9], 1.11 fold enrichment (6-mer frequency, TF over GST control); in assay [10], 1.27 fold enrichment (6-mer frequency, TF over GST control); in assay [11] it was 1.61 fold enrichment (6-mer frequency, TF over GST control); in assay [12], 1.44 fold enrichment (6-mer frequency, TF over GST control). Further, the binding signal in [13] was 1.36 fold enrichment (6-mer frequency, TF over GST control); in assay [14], 1.41 fold enrichment (6-mer frequency, TF over GST control); in [15] it was 1.32 fold enrichment (6-mer frequency, TF over GST control); in assay [16] it was 1.56 fold enrichment (6-mer frequency, TF over GST control); in assay [17] it was 1.38 fold enrichment (6-mer frequency, TF over GST control); in [18], 1.37 fold enrichment (6-mer frequency, TF over GST control).

These data come from publication PMC7862700, “An all-to-all approach to the identification of sequence-specific readers for epigenetic DNA modifications on cytosine”.
